Experimental data published in PubChem BioAssay AID596 (National Center for Advancing Translational Sciences (NCATS), 2007).
The campaign covered roughly 71,000 compounds. About 1,400 (2%) were called active. Inconclusive results (about 3%) are left out. Many of the other results were omitted from the sample, so actives are more common in it than they were. Values without a mark were called inactive. Calls follow the shape of the dose curve; as a rule, active = well fitted curve in the direction sought with a large enough effect; inconclusive = small, poorly fitted or top-dose-only effect; inactive = no such curve, though single readings can be large or run the other way.

Molecular target: Microtubule-associated protein tau (Homo sapiens) (UniProt P10636)
Sequence (P10636 whole entry, looked up): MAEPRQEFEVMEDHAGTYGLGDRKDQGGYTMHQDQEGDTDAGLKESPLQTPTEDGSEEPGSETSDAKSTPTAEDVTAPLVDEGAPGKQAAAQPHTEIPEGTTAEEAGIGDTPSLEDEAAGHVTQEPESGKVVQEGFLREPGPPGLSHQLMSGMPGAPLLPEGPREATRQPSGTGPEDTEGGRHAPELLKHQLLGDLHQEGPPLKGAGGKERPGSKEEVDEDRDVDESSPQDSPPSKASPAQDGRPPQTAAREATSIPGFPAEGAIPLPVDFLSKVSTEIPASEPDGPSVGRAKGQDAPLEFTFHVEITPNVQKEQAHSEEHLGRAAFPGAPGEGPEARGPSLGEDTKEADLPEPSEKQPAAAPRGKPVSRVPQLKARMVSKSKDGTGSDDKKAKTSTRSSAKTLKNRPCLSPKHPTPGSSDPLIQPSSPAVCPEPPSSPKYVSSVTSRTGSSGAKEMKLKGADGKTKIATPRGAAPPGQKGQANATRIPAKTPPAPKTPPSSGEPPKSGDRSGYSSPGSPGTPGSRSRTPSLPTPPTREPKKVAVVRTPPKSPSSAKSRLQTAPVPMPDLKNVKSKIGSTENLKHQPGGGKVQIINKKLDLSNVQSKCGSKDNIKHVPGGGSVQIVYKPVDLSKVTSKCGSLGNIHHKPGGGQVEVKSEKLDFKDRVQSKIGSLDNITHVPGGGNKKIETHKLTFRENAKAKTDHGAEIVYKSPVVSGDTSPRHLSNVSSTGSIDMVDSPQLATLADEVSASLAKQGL
Assay: qHTS Assay for Tau Filament Binding;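 also: actives lower thioflavin S fluorescence by blocking filaments or displacing dye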
Settings: recombinant tau filaments, thioflavin S fluorescence, 15 h, filaments grown with octadecylsulfate alongside compound; series mostly up to 57.1 µM; activity change, negative = inhibition: at the top concentration
From the text: NIH Molecular Libraries Screening Centers Network [MLSCN]
NIH Chemical Genomics Center [NCGC]
Assay Provider: Jeffrey A. Kuret, Ohio State University
Tau monomers form filaments in vitro in the presence of anionic detergents or fatty acids. The dye Thioflavine S (ThS) binds to tau filaments and upon binding, increases in fluorescence several fold. Small molecules that displace ThS binding or prevent filament binding are identified by a reduction in ThS fluorescence. This assay used histidine-tagged, recombinant human tau protein containing the products of exons 2, 3, and 10 that was provided by Jeff Kuret, Ohio State University. To form filaments, 1 uM tau was incubated with 30 uM sodium octadecylsulfate (ODS) in reagent buffer (10 uM thioflavine S, 5 mM 1,4-dithioerythreitol (DTT), 100 mM sodium chloride, 10 mM HEPES pH 7.4) for 15 hrs at 37 C.
NCGC Assay Protocol Summary:
Assay Steps. Two uL/well of 2 uM tau in reagent buffer (10 uM thioflavine S, 5 mM DTT, 100 mM sodium chloride, 10 mM HEPES pH 7.4) was dispensed into solid black 1536-well plates. Twenty-three nL compound was transferred to the assay plate after which 2 uL/well of 60 uM ODS in reagent buffer was dispensed for a final assay volume of 4 uL /well. Following 15 hours of incubation at 37 C, fluorescence was detected by an Envision (Perkin Elmer) using 450/8 nm excitation and 510/23 nm emission.
Keywords: NIH Roadmap, MLSCN, MLI, MLSMR, qHTS, NCGC, Alzheimer's disease, Neurofibrillary lesions, tau, tubulin assembly, microtubule stability, cytoskeletal integrity, fibrillization, thioflavin dyes, Amyloidgenic
% is scaled to controls: 0 for no effect and ±100 for the full control effect; potency is read from the fitted curve at half-maximal effect.

Going from `C[C@]1(C(=O)NCCc2c[nH]c3ccccc23)C=C[C@@H](Cc2ccccc2)N1C(=O)c1ccccc1` to `O=C1c2ccccc2C(O)N1Cc1ccccc1` (centres undefined), the “activity change, negative = inhibition” value falls from 78.2% to 2.9%.

Compared with `Cn1cccc1C(=O)N1CCC2(CC1)CN(c1cccc(-c3ccccc3)c1)C2`, `c1ccc(-c2oc3ncnc(N4CCOCC4)c3c2-c2ccccc2)cc1` is higher in “activity change, negative = inhibition” value: -8.2% for the first, 1.3% for the second.

Compared with `CC(=O)CC(C)C`, `CN(C)C(=O)/N=N\C(=O)N(C)C` is higher in “activity change, negative = inhibition” value: -8.5% for the first, -7.5% for the second.

Compared with `COC(=O)c1ccc(C(NC(=O)OCc2ccccc2)/C(C)=C/[C@@H](C)C(=O)NCc2cc(C)on2)cc1` (some centres undefined), `COC(=O)[C@H]1C[C@@H]1[C@H](NC(=O)Oc1ccc(F)cc1)c1ccccc1` is higher in “activity change, negative = inhibition” value: -4.6% for the first, -3.2% for the second.

Compared with `FC(F)(F)c1cc(-c2ccco2)nc(N2CCOCC2)n1`, `CCOC(=O)c1ccn(-c2nc(-c3ccco3)cc(C(F)(F)F)n2)n1` is lower in “activity change, negative = inhibition” value: 4% for the first, -22.9% for the second.

Compared with `CCC[C@@H]1C[C@@]1(CCC)C(NS(=O)(=O)c1cccc2cccnc12)c1ccc(Cl)cc1` (some centres undefined), `COCCCn1c2nc3ccccc3nc2c2c(=O)n(Cc3ccc(Cl)cc3)c(C)nc21` is higher in “activity change, negative = inhibition” value: -15.3% for the first, 13.7% for the second.

Compared with `CCCc1cc(=O)[nH]c(SCc2ccc(C#N)cc2)n1`, `COCCn1c(=O)[nH]c2cc(C(=O)NCc3cccnc3)ccc2c1=O` is higher in “activity change, negative = inhibition” value: 2.2% for the first, 6.2% for the second.

Going from `CCc1nnc(NC(=O)CSc2nnc(Cc3ccccc3)n2-c2ccc(OC)cc2)s1` to `COc1ccc(Cc2nnc(NS(=O)(=O)Cc3ccccc3)s2)cc1`, the “activity change, negative = inhibition” value rises from -7.8% to -0.8%.

Compared with `COC(=O)N1CCC2(CCCN(c3ccncc3)C2)CC1`, `CCC(C)(C)n1nnnc1C(c1ccccc1OC)N1CCSCC1` (centres undefined) is lower in “activity change, negative = inhibition” value: 19.9% for the first, -8.9% for the second.

First: Cc1cccn2c(=O)c3cc(C#N)c(=O)n(CCCN4CCOCC4)c3nc12
Second: O=C(c1ccc2c(c1)N(Cc1ccc(F)cc1)C(=O)CS2)N1CCOCC1
The “activity change, negative = inhibition” value of the first is higher: 2.6% for the first, -5.7% for the second.

Going from `O=C1C(c2[nH]c3ccccc3c2O)=Nc2ccccc21` to `Cc1ccccc1NC(=O)c1ccccc1`, the “activity change, negative = inhibition” value rises from -20% to 0.4%.

Compared with `Cc1cc2ccccc2n2c(SCC(=O)N3CCN(C(=O)c4ccco4)CC3)nnc12`, `CCOC(=O)CSc1nc2c(sc(=S)n2CCc2ccccc2)c(=O)n1Cc1ccco1` is higher in “activity change, negative = inhibition” value: 6% for the first, 98.7% for the second.

First: CCOC(=O)Cn1c2c(c(-c3ccccc3OC)cc1=O)CCCC2
Second: COC(=O)C1(Cc2ccccc2)C=C2C(=C(C)C(=O)C2C)CN1 (centres undefined)
The “activity change, negative = inhibition” value of the first is lower: 0.5% for the first, 21.1% for the second.

Compared with `CCSc1ncnc2c(C#N)c3n(c12)CCCCC3`, `CCCC(=O)Nc1ccc2c(c1)nc1n2CCSC1` is lower in “activity change, negative = inhibition” value: 11.1% for the first, -16.2% for the second.

Compared with `CC(C)C[C@@H](CC(=O)N[C@@H](CCC(=O)O)CC(=O)O)NC(=O)[C@@H]1CCCC[C@H]1NC(=O)C[C@@H](NC(=O)C[C@H](CO)NC(=O)[C@@H]1CCCC[C@H]1N)C(C)C`, `CCC(C)(C(=O)NC1CCCC1)N(C(=O)CNC(C)=O)c1ccc(C)cc1` (centres undefined) is lower in “activity change, negative = inhibition” value: -3.3% for the first, -10.2% for the second.

Going from `Cn1c(-c2ccco2)nc2cc3ccccc3cc21` to `Cc1ccc(Cn2c(NC(=O)c3ccco3)nc3ccccc32)cc1`, the “activity change, negative = inhibition” value falls from 97.4% to 14.6%.

First: Cc1nn2c3ccccc3nc2n(C)c1=O
Second: COc1ccc(N2C(=O)c3cccc4cccc(c34)C2=O)nn1
The “activity change, negative = inhibition” value of the first is lower: -16.6% for the first, 9.7% for the second.

First: Cc1ccc(C2CC(c3cccc(Br)c3)n3nc(N)nc3N2)cc1 (centres undefined)
Second: Brc1ccc(OCCn2ccnc2)cc1
The “activity change, negative = inhibition” value of the first is lower: -30% for the first, -24.1% for the second.

Compared with `CCNC(=S)NCC`, `COc1ccc(N)c(C)c1` is higher in “activity change, negative = inhibition” value: -11.9% for the first, -6.8% for the second.

Going from `O=c1c2ccccc2oc2nc(C3CCCCC3)n(Cc3ccco3)c(=O)c12` to `c1cnn(-c2cc(N3CCOCC3)ncn2)c1`, the “activity change, negative = inhibition” value rises from -13.1% to -1.2%.

With `Cc1cccc(C(=O)O)c1[N+](=O)[O-]` the “activity change, negative = inhibition” value was 11.9%.

Going from `C[C@H](CCC(=O)O)[C@H]1CC[C@@H]2[C@H]3CC[C@H]4C[C@H](O)CC[C@@]4(C)[C@@H]3CC[C@@]21C` to `O=C(O)[C@H](CCc1ccccn1)c1ccccc1`, the activity change, negative = inhibition falls from 11.3% [at 11.4 µM] to -5.3% [at 11.4 µM].

With `O=C1c2ccccc2C(=O)N1CCCSc1ccccc1` the activity change, negative = inhibition was -2.3% [at 11.4 µM].

With `COC(=O)c1cnn2c(C(F)(F)F)cc(-c3ccco3)nc12` the Potency was 15.8 µM (active).
With `COc1ccc(Cc2nnc(NC(=O)Cc3cccs3)s2)cc1` the Potency was 25.1 µM (active).
For `CC[N+](C)(CC)CCC[n+]1c(-c2ccccc2)c2cc(N)ccc2c2ccc(N)cc21`, the Potency was 1.58 µM (active).
For `CCSC1=C(C#N)C(=O)n2c1cc1c2CCCC1`, the Potency was 25.1 µM (active).
With `C=CC(=O)OCCOCCOCCOCCOC(=O)C=C` the Potency was “inactive”.
In the case of `c1coc(-c2nc3nc4ccccc4n3nc2-c2ccco2)c1`, the Potency is reported as 3.16 µM (active).
With `Cc1ccc(Cn2c(C)nc3c(c2=O)c2nc4ccccc4nc2n3Cc2ccco2)cc1` the Potency was 25.1 µM (active).
With `Cc1nc2c(c(=O)n1Cc1ccco1)c1nc3ccccc3nc1n2Cc1ccccc1` the Potency was 15.8 µM (active).
`O=C1c2ccccc2-c2ncnc3c(N4CCOCC4)cc(N4CCOCC4)c1c23` was tested, and the Potency was 5.01 µM (active).
`C[N+](C)(CCCCCC[N+](C)(C)CCCN1C(=O)c2cccc3cccc(c23)C1=O)CCCN1C(=O)c2cccc3cccc(c23)C1=O` was tested, and the Potency was 2 µM (active).
